NALP3 yeast inh = NALP3 inhibition in yeast | inhibition, % at 10 µM | AID 2825 | Yeast reconstituted NLRP3/ASC/caspase-1, beta-gal luminescence, 24 h | 330,000 tested, 0.39% active;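 active = inhibition of 50% or more; inactive = inhibition below 50%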;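 note: plate controls were induced DMSO wells for no effect and uninduced yeast grown without galactose for full effect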
NALP1 inh = NALP1 inhibition; 280,000 tested, 0.61% active; S. cerevisiae NALP1/ASC/caspase-1 growth, X-gal OD620, 72 h; inhibition, % at 10 µM; in the data active = inhibition mostly above about 24%, no sharp cut-off; inactive = mostly below about 32%
TIM10 inh = growth inhibitors of TIM10 yeast strain; S. cerevisiae TIM10 strain growth, BacTiter-Glo luminescence, 24 h; inhibition, % at 10 µM; 330,000 tested, 1.4% active; AID 463195;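 active = inhibition of 40% or more at the single tested concentration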;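 note: wild-type TIM10 isogenic control strain grown at permissive 25 °C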
tim23-1 inh = growth inhibitors of tim23-1 mutant yeast. 330,000 tested, 1.3% active. AID 463212. inhibition, % at 20 µM. S. cerevisiae tim23-1 growth, BacTiter-Glo luminescence, 24 h;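 active = growth inhibition of the mutant yeast at or above 50%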;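 note: temperature-sensitive mutant grown at 25 °C; plate controls were DMSO-treated mutant yeast for no effect and medium wells lacking yeast for full effect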
tim10-1 inh = inhibits growth of tim10-1 mutant yeast; S. cerevisiae tim10-1 ts strain growth, BacTiter-Glo, 24 h; AID 463190; 330,000 tested, 2.2% active; inhibition, % at 20 µM;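 active = inhibition of at least 40%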;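 note: mutant grown at 25 °C; 0% = DMSO wells with yeast and 100% = wells holding no yeast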
* marks the source's active call; other numbers are inactive results; nt = not tested or not shown; ! = not active in a repeat. Most compounds without a hit are left out; they make up all but 4% or so of the library.

SMILES	NALP3 yeast inh	NALP1 inh	TIM10 inh	tim23-1 inh	tim10-1 inh
Cc1cccc(-n2nnc(C(=O)NCc3ccccc3Cl)c2N)c1	17.3	27.4*	-9.7	9.0	2.8
CC(C)Cc1nnc(NS(=O)(=O)Cc2ccccc2)s1	12.6	43.6*	6.8	6.3	-7.5
c1ccc(CN2CCN(CCOCCOc3cccc4ccccc34)CC2)cc1	30.7	37.6*	17.9	12.6	24.5
COc1ccc(/C=C(\C#N)C(=O)Nc2cccnc2)cc1	3.2	16.9	14.0	8.2	7.0
COc1ccc(CCNC(=O)CN(Cc2ccc(Cl)cc2)S(C)(=O)=O)cc1OC	1.1	28.5*	-7.3	10.2	2.5
COc1ccccc1CC(=O)NCc1ccc2c(c1)OCO2	3.0	-1.0	-14.6	7.9	6.7
O=C(O)c1cccnc1SC1CC(=O)N(CCc2ccccc2)C1=O (centres undefined)	3.0	39.7*	-1.6	3.7	10.6
CCOc1ccc(CCNC(=O)COC(=O)c2cccnc2SC)cc1OCC	17.2	nt	3.4	17.5	-10.5
COc1cccc(N2CCN(C(=O)c3ccc(=O)oc3)CC2C)c1 (centres undefined)	6.1	40.5*	5.2	-0.4	-6.6
COc1cc(/C=C2\SC(=S)N(CCC(=O)Nc3ccccc3)C2=O)cc(OC)c1OC	23.7	28.9*	11.9	27.6	16.7
COc1ccc(C)cc1S(=O)(=O)N(C)CC(=O)N1CCN(C)CC1	6.0	39.6*	12.0	10.3	13.0
CC(=O)N1c2ccccc2CCc2ccc([N+](=O)[O-])cc21	1.0	8.7	11.3	18.3	23.1
Cc1nc2c(Br)c3nc(C(F)(F)F)[nH]c3c(Br)c2[nH]1	7.1	48.1*	7.7	19.3	11.4
COc1ccccc1Oc1ccc(S(=O)(=O)N2CCCCC2)cc1NC(=O)CCNC(C)=O	-2.6	2.9	-1.9	-2.8	-15.8
O=C(/C=C/Nc1ccccc1)c1ccccc1	21.8	-12.6	6.2	8.9	-5.6
NC(=S)N/N=C/c1coc2ccc(F)cc2c1=O	16.4	nt	29.0	47.5	9.2
O=S(=O)(c1ccc(Oc2ncnc3scc(-c4ccccc4)c23)cc1)N1CCOCC1	16.4	8.8	8.6	31.9	28.9
Cn1cnnc1SC(C(=O)Nc1cccc(C(F)(F)F)c1)c1ccccc1 (centres undefined)	7.8	6.8	-11.5	10.5	18.2
Cc1nnc(C)c2c(C)n(-c3ccc4ncccc4c3)c(C)c12	-6.0	25.4*	0.3	-2.5	16.1
CC1CCC2C(=O)N(c3ccc(C(=O)NCc4ccccc4)cc3)C(=O)C2C1 (centres undefined)	13.2	26.4	-31.5	14.1	5.4
Cc1ccsc1/C=C1/NC(=O)N(Cc2ccc(F)cc2)C1=O	8.8	33.5*	-1.1	-9.6	12.4
CC(OC(=O)C1=Cc2ccccc2OC1)C(=O)NC(C)(C)C (centres undefined)	17.0	0.1	2.5	-10.1	11.7
CCN(CC)C(=O)COc1coc(CN2CCN(c3ccccc3F)CC2)cc1=O	9.3	6.2	-2.2	4.2	-11.1
COc1ccc(CCNCC(=O)Nc2ccc(C)c(S(=O)(=O)N(C)C)c2)cc1OC	10.7	36.2*	2.6	10.2	-5.2
Cn1c(-c2c(N)n(CCCc3ccccc3)c3nc4ccccc4nc23)nc2ccccc21	nt	41.0*	nt	nt	nt
SMILES	NALP3 yeast inh	NALP1 inh	TIM10 inh	tim23-1 inh	tim10-1 inh
CN(C)S(=O)(=O)NC(=O)C1=C(N2CCCC2)COC1=O	-1.9	nt	5.8	9.0	1.1
Cc1ccc2[nH]cc(C(=O)CN3CCN(C)CC3)c2c1	-0.3	-0.6	-11.8	-1.5	-1.6
Cc1cc(C)c(NC(=O)CNC(=O)[C@@H]2CCCN2C(=O)c2cccs2)c(C)c1	17.3	nt	7.0	6.8	4.1
Cc1ccc2nc(-c3ccncc3)cc(-c3ccccc3)c2c1	12.8	34.4*	28.0	41.6	32.9
C/C(=N\NC(=O)COc1cccc(C)c1)c1ccc2ccccc2c1O	7.7	1.5	9.7	6.7	5.9
CCS(=O)(=O)Nc1ccc2c(c1)N(C(C)=O)c1ccccc1CC2	13.1	28.4*	-1.0	10.2	12.8
CC(C)N1C/C(=C/c2cccnc2)C(=O)/C(=C/c2cccnc2)C1	nt	105.8*	nt	nt	nt
CNCCCC12CCC(c3ccccc31)c1ccccc12	36.3	28.7*!	11.6	8.3	15.2
Cc1ccc(S(=O)(=O)NC(=O)c2ccc(F)cc2)c(C)c1	16.6	-0.9	-5.1	7.6	-1.6
O=Cc1ccc(OCCCOc2cccc3cccnc23)cc1	35.2	21.1	14.2	36.0	38.7
Cc1cc(C)c(S(C)(=O)=O)c(Oc2ccc(C(C)(C)C)cc2)n1	16.3	30.5*	12.3	28.9	24.9
Cc1cc(Cl)c(OCCCn2ccnc2)c(Br)c1	10.1	49.8*	-12.5	-0.7	23.8
CCOC(=O)c1ccc(N2C(=O)C3C(/C=C/c4ccccc4)OC4(C(=O)c5ccccc5C4=O)C3C2=O)cc1 (centres undefined)	-3.1	21.4	17.8	8.9	29.7
NC(=NC1CCCCC1)c1ccc([N+](=O)[O-])cc1	-1.3	44.1*	17.5	17.3	9.6
O=C(CSc1ncn[nH]1)NCc1ccccc1	6.7	27.5*	2.1	-4.8	12.1
CCOC(=O)/C=C/[C@H]1CCc2cccc(Cl)c2O1	13.6	nt	-10.0	18.8	-1.3
Cn1c(C(=O)N2CCCC(C(=O)NCCN3CCOCC3)C2)cc2sccc21 (centres undefined)	14.6	30.2*	-2.9	-0.8	-9.0
CCC1(CC)C(=O)N(C)C(=O)NC1=Nc1ccc(OC)cc1	13.1	41.1*	-4.1	2.0	-16.5
Cc1cc(/C=C(\C#N)C(=O)NCc2ccco2)c(C)n1-c1cccnc1	20.3	-8.3	3.9	16.6	3.6
CN(C)CCCNS(=O)(=O)c1ccc(Cl)s1	5.7	29.9*	9.6	30.6	5.0
CCCCn1c(N)c(N(CC(C)C)C(=O)C(C)SCc2nc3sc(C)c(C)c3c(=O)[nH]2)c(=O)[nH]c1=O (centres undefined)	19.0	nt	18.1	18.4	13.1
Cc1cc2nc(-c3ccc(SCC(=O)N4CCc5ccccc54)nc3)[nH]c2cc1C	-13.9	23.7*	18.9	24.2	3.7
COc1ccccc1CN(C)C(=O)CN1C(=O)c2ccccc2C1=O	4.5	13.0	7.0	19.3	3.2
CC(C)C(C(=O)Nc1nccs1)N1C(=O)c2ccccc2C1=O (centres undefined)	11.8	28.5*	-4.7	6.6	7.1
N#C/C(C(N)=O)=C1/SC=C(c2ccccc2)N1c1ccccc1	10.6	36.6*	-8.3	-0.1	2.2
COc1ccc(CNC(=O)CN2CCN(C(c3ccccc3)c3ccccc3)CC2)cc1	15.8	37.2*	1.5	-16.3	7.8
Cc1ccc2c(C)c(C(=O)N3CCN(C4CCS(=O)(=O)C4)CC3)oc2c1C (centres undefined)	12.0	16.7	1.5	0.8	-4.4
CCCCNC(=O)NC1(C(F)(F)F)Oc2ccccc2O1	5.2	36.9*	11.0	18.6	7.9
COc1cc2c(c(OC)c1OC)C(c1ccc3c(c1)OCO3)CC(=O)O2 (centres undefined)	nt	nt	-13.7	13.5	-1.5
